Here are results for 29 compounds from PubChem BioAssay (EPA / NIEHS).

Results filed as inconclusive are left out. Calls of active or inactive are those of the source. How the source made its calls: active means hit-call score of the fitted dose curve at least 0.9, where 1 is the maximum; inconclusive means response in the unintended direction; inactive means score below 0.9.

In general, AC50 refers to the midpoint of the concentration-response curve, whichever way the signal moves.

Sequence of rat Opioid Receptor, Non-selective Sodium (Na+) Binding, Oprm1 (gene 25601) (P33535 whole entry, looked up): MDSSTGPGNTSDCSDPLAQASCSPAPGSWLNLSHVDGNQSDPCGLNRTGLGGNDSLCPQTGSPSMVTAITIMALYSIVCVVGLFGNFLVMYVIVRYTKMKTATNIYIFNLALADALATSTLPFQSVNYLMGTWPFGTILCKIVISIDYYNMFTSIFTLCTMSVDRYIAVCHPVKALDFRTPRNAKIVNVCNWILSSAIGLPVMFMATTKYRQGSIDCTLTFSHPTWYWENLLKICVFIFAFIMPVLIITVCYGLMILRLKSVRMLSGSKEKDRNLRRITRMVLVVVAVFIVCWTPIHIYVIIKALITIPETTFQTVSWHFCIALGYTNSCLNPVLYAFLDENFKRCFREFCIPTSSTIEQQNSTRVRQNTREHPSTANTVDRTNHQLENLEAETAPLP
Sequence of rat Somatostatin Receptor (SST), Sstr1 (gene 25033) (P28646 whole entry, looked up): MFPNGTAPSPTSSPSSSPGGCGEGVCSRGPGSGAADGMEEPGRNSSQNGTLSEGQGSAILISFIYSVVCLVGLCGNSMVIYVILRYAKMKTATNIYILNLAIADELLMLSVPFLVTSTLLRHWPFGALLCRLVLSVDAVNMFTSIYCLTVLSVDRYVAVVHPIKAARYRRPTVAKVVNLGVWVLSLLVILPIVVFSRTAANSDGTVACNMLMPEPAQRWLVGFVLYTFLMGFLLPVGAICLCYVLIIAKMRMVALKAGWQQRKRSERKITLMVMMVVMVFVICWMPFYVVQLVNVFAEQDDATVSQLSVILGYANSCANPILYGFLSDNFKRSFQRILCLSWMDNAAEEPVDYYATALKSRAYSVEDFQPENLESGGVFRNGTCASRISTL

One test deals with rat Neurokinin-3 Receptor (NK3), Tacr3 (gene 24808) (UniProt P16177). Kind of test: NVS_GPCR_rNK3: NovaScreen (NVS) G Protein-Coupled Receptor Assay for rat Neurokinin-3 Receptor (NK3) (AID 2283310). The gist of the method: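 Filter-based radioligand displacement on rat cortex membrane preparations, read by scintillation 2 h post-dose. Chemicals first tested in duplicate at 25 uM; actives followed up in concentration series with a 50 uM maximum.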
Sequence of rat Neurokinin-3 Receptor (NK3), Tacr3 (gene 24808) (P16177 whole entry, looked up): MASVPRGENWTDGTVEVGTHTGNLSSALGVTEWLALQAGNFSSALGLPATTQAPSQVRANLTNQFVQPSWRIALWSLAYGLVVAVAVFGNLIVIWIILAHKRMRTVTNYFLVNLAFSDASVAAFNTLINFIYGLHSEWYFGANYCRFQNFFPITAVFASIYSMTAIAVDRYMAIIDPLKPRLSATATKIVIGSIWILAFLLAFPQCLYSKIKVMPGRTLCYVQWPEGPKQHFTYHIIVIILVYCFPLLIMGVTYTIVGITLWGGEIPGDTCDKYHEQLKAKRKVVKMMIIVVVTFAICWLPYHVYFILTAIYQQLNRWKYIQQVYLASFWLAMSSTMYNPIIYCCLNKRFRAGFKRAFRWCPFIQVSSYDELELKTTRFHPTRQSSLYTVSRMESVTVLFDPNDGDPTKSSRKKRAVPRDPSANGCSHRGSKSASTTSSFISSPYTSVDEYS
In the case of `CCN(Cc1cccnc1)C(=O)c1cccc(Cl)c1[C@]1(C)C(=O)N(Cc2ccc(OC)cc2OC)c2ccc(Cl)cc21`, the AC50 was 9.75 µM (active).

For the compound `CCCCCCCCOC(=O)c1cc(O)c(O)c(O)c1`, the outcome was inactive.

Regarding `COc1ccc2cc(S(=O)(=O)N[C@H](CC(=O)N[C@H](Cc3ccc(CN4[C@H](C)CCC[C@@H]4C)cc3)C(=O)N(C)C(C)C)c3ccc4c(c3)OCO4)ccc2c1`, the concentration at half-maximal activity (AC50) is 8.07 µM (active).

Consider `O=C1c2ccccc2C(=O)N1CCc1noc(-c2ccc(CN3CCCCCC3)s2)n1`, for which the compound was classed as inactive.

As for `CN(C[C@@H](CC[N+]12CCC(C3CCCCC3)(CC1)CC2)c1ccc(Cl)c(Cl)c1)C(=O)c1cc(C(F)(F)F)cc(C(F)(F)F)c1`, the AC50 is 5.47 µM (active).

For `CC(O)CC(C)(C)O` (stereo not given), the result was inactive.

Turning to `CN(C)c1ccc(C(=C2C=CC(=[N+](C)C)C=C2)c2ccc(N(C)C)cc2)cc1`, the concentration at half-maximal activity (AC50) was 11.5 µM (active).

For `CCCOC(=O)c1cc(O)c(O)c(O)c1`, the concentration at half-maximal activity (AC50) was 7.59 µM (active).

Take `CN(C)C(=O)C1(N2CCCCC2)CCN(CC[C@@]2(c3ccc(Cl)c(Cl)c3)CN(C(=O)c3ccccc3)CCO2)CC1`: the half-maximal activity concentration (AC50) is 0.00216 µM (active).

Another test has as its target rat Opioid Receptor, Non-selective Sodium (Na+) Binding, Oprm1 (gene 25601) (UniProt P33535). Kind of test: NVS_GPCR_rOpiate_NonSelectiveNa: NovaScreen (NVS) G Protein-Coupled Receptor Assay for rat Opioid Receptor, Non-selective Sodium (Na+) Binding (AID 2283311). The essentials:
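Filtration radioligand binding on rat forebrain membrane preparations, read 1.5 h after dosing. Single-concentration 25 µM primary screen in duplicate, followed by singleton concentration series to 50 µM max for actives; DMSO baseline.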
In the case of `NCc1cccc(C2CCN(C(=O)c3ccc(C#Cc4ccccc4F)o3)CC2)c1`, the AC50 is 11.2 µM (active).

Regarding `CCN(Cc1cccnc1)C(=O)c1cccc(Cl)c1[C@]1(C)C(=O)N(Cc2ccc(OC)cc2OC)c2ccc(Cl)cc21`, the half-maximal activity concentration (AC50) is 13.9 µM (active).

Regarding `COc1ccc2cc(S(=O)(=O)N[C@H](CC(=O)N[C@H](Cc3ccc(CN4[C@H](C)CCC[C@@H]4C)cc3)C(=O)N(C)C(C)C)c3ccc4c(c3)OCO4)ccc2c1`, the AC50 is 4.72 µM (active).

For the compound `COc1cc(C(=O)NC2CCN(C)CC2)ccc1Nc1ncc2c(n1)N(C1CCCC1)CC(F)(F)C(=O)N2C`, the result was inactive.

Consider `Clc1ccccc1C(c1ccccc1)(c1ccccc1)n1ccnc1`, for which the call was inactive.

As to `CN(C[C@@H](CC[N+]12CCC(C3CCCCC3)(CC1)CC2)c1ccc(Cl)c(Cl)c1)C(=O)c1cc(C(F)(F)F)cc(C(F)(F)F)c1`, the half-maximal activity concentration (AC50) is 12.5 µM (active).

In the case of `Cc1occc1C(=O)Nc1ccc(C(=O)N2CCC(F)(F)/C(=C\C(=O)N3CCC(N4CCCCC4)CC3)c3ccccc32)cc1`, the AC50 is 5.68 µM (active).

As to `CC(C)(c1cc(Br)c(O)c(Br)c1)c1cc(Br)c(O)c(Br)c1`, the result was inactive.

As for `CC(O)CC(C)(C)O` (stereo not given), the call was inactive.

Turning to `O=c1c(-c2ccc(O)cc2)coc2cc(O)cc(O)c12`, the compound was classed as inactive.

Regarding `CN(C)c1ccc(C(=C2C=CC(=[N+](C)C)C=C2)c2ccc(N(C)C)cc2)cc1`, the half-maximal activity concentration (AC50) is 9.72 µM (active).

Take `CCCCOC(=O)c1ccc(O)cc1`: the concentration at half-maximal activity (AC50) is 25 µM (active).

In the case of `C[C@]12CC[C@@H]3c4ccc(O)cc4CC[C@H]3[C@@H]1CCC2=O`, the AC50 is 13.9 µM (active).

In the case of `CCN(CC)C(=O)c1cc(S(=O)(=O)Cc2ccccc2)c(N2CCC(c3ccccc3)CC2)cc1N(CC)CCN(C)C`, the compound was called inactive.

Consider `Cc1cc(F)ccc1-c1cc(N2CC[C@@H](O)[C@H]2CO)ncc1N(C)C(=O)C(C)(C)c1cc(C(F)(F)F)cc(C(F)(F)F)c1`, for which the result was inactive.

On to `COc1cccc([C@H](O)C2CCN(CCc3ccc(F)cc3)CC2)c1OC`, for which the AC50 is 15.7 µM (active).

Regarding `C[C@]12CC[C@@H]3c4ccc(O)cc4CC[C@H]3[C@@H]1CC[C@H]2O`, the result was inactive.

On to `CN(C)C(=O)C1(N2CCCCC2)CCN(CC[C@@]2(c3ccc(Cl)c(Cl)c3)CN(C(=O)c3ccccc3)CCO2)CC1`, for which the AC50 was 3.48 µM (active).

The target of a further test is rat Somatostatin Receptor (SST), Sstr1 (gene 25033) (UniProt P28646). The experiment in a line: NVS_GPCR_rSST: NovaScreen (NVS) G Protein-Coupled Receptor Assay for rat Somatostatin Receptor (SST) (AID 2283314). The essentials:
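Single-concentration duplicate screen (25 uM), then concentration-response up to 50 uM for chemicals passing a threshold such as 30% inhibition. Membranes came from rat forebrain. Binding was measured 1 h post-dose by filter radiodetection and scintillation, relative to DMSO.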
With `NCc1cccc(C2CCN(C(=O)c3ccc(C#Cc4ccccc4F)o3)CC2)c1`, the half-maximal activity concentration (AC50) is 15 µM (active).

Take `COc1ccc2cc(S(=O)(=O)N[C@H](CC(=O)N[C@H](Cc3ccc(CN4[C@H](C)CCC[C@@H]4C)cc3)C(=O)N(C)C(C)C)c3ccc4c(c3)OCO4)ccc2c1`: the AC50 was 5.07 µM (active).

On to `CCOC(=O)O[C@H](C)OC(=O)c1ccc2c(c1)cc(C(=O)NC1CCN(C(C)C)CC1)n2Cc1cc(-c2ccc(Cl)s2)on1`, for which the half-maximal activity concentration (AC50) is 14.9 µM (active).

`O=c1[nH]sc2ccccc12`: the outcome was inactive.

Turning to `CN(C)c1ccc(C(=C2C=CC(=[N+](C)C)C=C2)c2ccc(N(C)C)cc2)cc1`, the compound was classed as inactive.

Regarding `CC/C(=C(/CC)c1ccc(O)cc1)c1ccc(O)cc1`, the AC50 is 25 µM (active).

Take `CN(C)C(=O)C1(N2CCCCC2)CCN(CC[C@@]2(c3ccc(Cl)c(Cl)c3)CN(C(=O)c3ccccc3)CCO2)CC1`: the concentration at half-maximal activity (AC50) was 12.6 µM (active).

The target of a further test is rat Neonicotinoid receptor (NNR), Chrna7 (gene 25302) (UniProt Q05941). Kind of test: NVS_LGIC_rNNR_BungSens: NovaScreen (NVS) Ligand-Gated Ion Channel Assay for rat Neonicotinoid receptor (NNR) (AID 2283315). The gist of the method: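 Rat cortical membrane preparation incubated 2.5 h with tritiated or iodinated radioligand and test chemical. Bound radioactivity was filtered and counted by scintillation, and displacement was analysed against DMSO.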
Sequence of rat Neonicotinoid receptor (NNR), Chrna7 (gene 25302) (Q05941 whole entry, looked up): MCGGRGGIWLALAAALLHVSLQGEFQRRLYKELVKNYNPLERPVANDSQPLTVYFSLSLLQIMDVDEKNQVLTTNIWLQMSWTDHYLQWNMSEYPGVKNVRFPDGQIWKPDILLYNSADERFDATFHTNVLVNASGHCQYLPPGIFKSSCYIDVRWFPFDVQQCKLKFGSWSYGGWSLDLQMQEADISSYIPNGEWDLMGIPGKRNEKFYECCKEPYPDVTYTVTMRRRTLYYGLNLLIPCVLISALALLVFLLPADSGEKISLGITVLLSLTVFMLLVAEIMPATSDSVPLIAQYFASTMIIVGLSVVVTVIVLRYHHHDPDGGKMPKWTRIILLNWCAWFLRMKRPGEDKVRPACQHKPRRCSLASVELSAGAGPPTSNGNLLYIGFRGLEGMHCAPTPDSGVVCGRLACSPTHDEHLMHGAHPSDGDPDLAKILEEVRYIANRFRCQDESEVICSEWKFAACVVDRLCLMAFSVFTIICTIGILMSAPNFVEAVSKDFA
For `O=C(O)Cc1cc(I)c(Oc2ccc(O)c(I)c2)c(I)c1`, the compound was classed as inactive.

Regarding `Clc1cc(Cl)c2c(c1)N=C1CCCCCN1C2`, the concentration at half-maximal activity (AC50) was 5.61 µM (active).

Turning to `COc1ccc2cc(S(=O)(=O)N[C@H](CC(=O)N[C@H](Cc3ccc(CN4[C@H](C)CCC[C@@H]4C)cc3)C(=O)N(C)C(C)C)c3ccc4c(c3)OCO4)ccc2c1`, the compound was classed as inactive.

For `CC(C)(C)c1csc(-c2cc3cc(OCc4ccccc4CC(=O)O)ccc3o2)n1`, the compound was called inactive.

For the compound `COc1cc(C(=O)NC2CCN(C)CC2)ccc1Nc1ncc2c(n1)N(C1CCCC1)CC(F)(F)C(=O)N2C`, the outcome was inactive.

For `O=C1c2ccccc2C(=O)N1CCc1noc(-c2ccc(CN3CCCCCC3)s2)n1`, the compound was classed as inactive.

As for `c1ccc(C[n+]2cccc3ccccc32)cc1`, the AC50 is 25 µM (active).

For `Cc1occc1C(=O)Nc1ccc(C(=O)N2CCC(F)(F)/C(=C\C(=O)N3CCC(N4CCCCC4)CC3)c3ccccc32)cc1`, the concentration at half-maximal activity (AC50) was 4.14 µM (active).

On to `O=C1CCC(C2CCCCC2)CC1`, for which the call was inactive.

Regarding `CN(C)c1ccc(C(=C2C=CC(=[N+](C)C)C=C2)c2ccc(N(C)C)cc2)cc1`, the concentration at half-maximal activity (AC50) is 16.4 µM (active).

Turning to `CN(C)C(=O)C1(N2CCCCC2)CCN(CC[C@@]2(c3ccc(Cl)c(Cl)c3)CN(C(=O)c3ccccc3)CCO2)CC1`, the result was inactive.
